According to ChEMBL document CHEMBL3988442, “University of Dundee, Small-Polar-MMV Screening Library” (2021):
In all, about 48,000 compounds went through this assay and about 13,000 (27%) showed an effect of 50% or more. The list shows a part of the results.

system: Wolbachia pipientis; assay: Anti-Wolbachia Cell-Based Screen; format: functional; design: scale not given: in the data most compounds retested in dose-response had high values; conditions: 5 µM

Compound	Percent Effect
CN(Cc1cscn1)C1CCCN(c2cccnn2)C1 (configuration not stated)	95.91%
N#Cc1ccc(F)c(CNC(=O)NCCC(=O)NC2CCCC2)c1	6.795%
Cc1ccc(-c2noc(C(C)(C)NS(C)(=O)=O)n2)cc1F	124.7%
N#CC1(C(=O)N2CCN(Cc3ccon3)CC2)CCC1	-11.71%
Cc1cccc(-c2nnn3c2COC(CNC(=O)N2CCCC2)C3)c1 (configuration not stated)	9.642%
CC(C)CCn1cc(C(C(=O)O)N2CCSCC2)cn1 (configuration not stated)	100.1%
O=C(Nc1cccc(CNCc2cccs2)c1)C1CCCC1	0.6832%
Cc1nccc(N2CCC(=O)N(Cc3ccc(F)cc3)C(C(C)C)C2)n1 (configuration not stated)	-4.712%
CCc1ccc(CNC[C@H]2C[C@@H](CO)N(C)[C@H]2c2ccccc2F)o1	-16.71%
Cc1nnc(SCCC(=O)N(C)Cc2ccc(Cl)s2)[nH]1	6.778%
Cc1ccc(C(=O)NCC2CCCCO2)c(=O)[nH]1 (configuration not stated)	8.158%
Cc1nc(CNC(=O)NCCC2=CCCC2)oc1C	-10.48%
Cc1occc1C(=O)N1CCC2(CCCN(Cc3nccs3)C2)C1.O=C(O)C(F)(F)F (configuration not stated)	1.287%
COCCN(Cc1cccs1)C(=O)C1CCCN(C(N)=O)C1 (configuration not stated)	11.05%
CC(C)c1nc(C(=O)N2CCc3ccccc3C2C(=O)O)cs1 (configuration not stated)	-0.5058%
CCS(=O)(=O)N1CCC(c2nnc(CN3CCCC3)n2C2CC2)CC1	-2.411%
CN1CC2(CCN(Cc3cc(Cl)ccc3OCC(=O)O)CC2)OC1=O	-19.61%
Cn1ncc(N2CCOCC2)c(Cl)c1=O	6.365%
O=S(=O)(NCC1(O)CCOc2ccccc21)c1ccccc1Br (configuration not stated)	15.3%
OCc1ccc(OCC(F)(F)F)cc1	0.2216%
Cc1ccc2c(c1)OCCCC2NCc1nccn1Cc1ccccc1 (configuration not stated)	-22%
CC(C(=O)NC1CCCCC1)N1CCc2[nH]nc(C(F)(F)F)c2C1 (configuration not stated)	-5.733%
Cn1nc(C2CN(C(=O)c3cscn3)C2)c2nccnc21	-8.374%
O=C(Nc1ccc(-c2cnc(NCCO)nc2)cc1)[C@@H]1CCCCN1	129.4%
CCSc1ccc(NC(=O)NC(C)c2ccncc2)cn1 (configuration not stated)	4.069%
Cc1ncc2c(n1)CN(CC(=O)Nc1nnc(C)s1)CC2	120.8%

Compound	Percent Effect
CCOC(CC)C(=O)NCc1cccc(N2CCCCC2=O)c1 (configuration not stated)	-0.7778%
Cc1ncc(S(C)(=O)=O)c(N2CCCN(Cc3ccccn3)CC2)n1	10.32%
O=C(COCC1CC1)N1CCCC(n2cncn2)C1 (configuration not stated)	10.78%
Cc1cc(-c2nccs2)nc(C2CCN(Cc3ccc(F)cc3)CC2)n1.Cl	104.7%
COCCN1CCC(CNC(=O)Nc2ccc(F)c(Cl)c2)C1 (configuration not stated)	-3.47%
CCn1ccnc1CN1CCC(=O)N(CC2CC2)C(C(C)C)C1 (configuration not stated)	-13.21%
O=C(C1CCCO1)N1CCCn2c(nnc2Cn2cccn2)C1 (configuration not stated)	-13.04%
CC(C)Nc1ncnc2c1CCN(Cc1ccoc1)CC2	96.99%
Cc1ccc(C(=O)NS(=O)(=O)c2ccc3c(c2)OCCCO3)o1	-8.261%
Cc1nc(NC(=O)CN2CCOC(Cn3cccn3)C2)sc1C (configuration not stated)	-8.379%
COc1ccc(CCC(=O)Nc2ccncc2C)cc1	3.309%
CC(=O)c1ccc(S(=O)(=O)Nc2cnn(C3CCOCC3)c2)cc1	124.1%
CCCC1SCCN1C(=O)c1ccc(-n2ncc(C#N)c2N)cc1 (configuration not stated)	-7.11%
Cc1cnn(CC2CCCN2CC(=O)Nc2cc(C)no2)c1 (configuration not stated)	114.2%
CCN(CC)[C@H]1C[C@@H](Cc2cc(CO)on2)C1(C)C	-1.281%
O=C(c1ccsc1)N1C[C@@H]2CCN(C(=O)c3cccc(F)c3)[C@@H]2C1	-29.62%
Cc1cc(CN(C)c2nc(-c3ccco3)nc3c2CCN(C)CC3)on1	70.19%
CCn1cncc1CNc1ccc(-c2nc(CC(C)C)no2)cn1	7.108%
Cc1nc(C(=O)N2CCC(Nc3cccnn3)CC2)cs1	-1.209%
CCCc1cc(C(=O)NCCn2nc3ccccn3c2=O)[nH]n1	0.6756%
CCOc1ncccc1C(=O)N(C)C1CCN(c2ccccn2)CC1	144.5%
Cc1cccc2cc(CN3CCC(N4CCCC4)CC3)c(=O)[nH]c12	-6.915%
Cc1nc(CO[C@H]2CN(C(=O)c3cccnc3)[C@@H]3COC[C@H]23)cs1	-38.06%
Cc1nn(CCC#N)c(C)c1[C@@H]1C=C[C@@H](NCc2cccc(Cl)c2)C1	-10.09%
CCOc1ncccc1C(=O)N(C)Cc1ncc(C)c(OC)c1C	-9.581%
Cc1cc(C(=O)N2CCNC(=O)C2)c(C)n1CC(F)(F)F	-17.07%

Compound	Percent Effect
CCc1ncnc2c1CCN(C(=O)c1cccn1C)CC2	-9.929%
Cc1ccc(F)cc1C(=O)NCc1ccc(C(=O)O)o1	7.122%
CCCC(C)Sc1nnnn1C1CCOCC1 (configuration not stated)	-26.91%
COc1ccncc1NC(=O)C1(c2ccccc2)CC1	-4.467%
CCCC(=O)N1CCC(C(=O)NCCNc2ncccn2)CC1	97.7%
CC(NC(=O)NC1CCN(CC2CCCC2)CC1)c1nccs1 (configuration not stated)	-2.566%
Cc1ccccc1N1CCCN(C(=O)CC2CN(C(C)C)CCO2)CC1 (configuration not stated)	116.5%
O=C1NCc2ccccc2CC12CCCN(CCCc1ccccc1)C2 (configuration not stated)	107.4%
Cc1c(Br)cccc1CNC1(CCO)CCOCC1	-8.762%
O=C(O)c1nnn(Cc2cccc(C(F)(F)F)c2)c1-c1ccccn1	11.55%
Cn1cc(CNC2CC3(CCN(S(C)(=O)=O)CC3)c3ccccc32)cn1.O=C(O)C(F)(F)F (configuration not stated)	94.6%
Cc1cc(N2CCC(O)(CN(C)C(=O)CCN)C2)c2cnccc2n1 (configuration not stated)	98.27%
CCN1CCC(CNCc2cc(C)ccc2OC)C1 (configuration not stated)	23.09%
Cc1nnc([C@]23COC[C@H]2CN(Cc2nccs2)C3)o1.O=C(O)C(F)(F)F	-6.391%
Cc1cnn(Cc2cc(F)ccc2F)c1NC(=O)C1COCCO1 (configuration not stated)	-3.747%
O=C(NCCc1ccc(F)cc1)C1CN(C(=O)Cn2cncn2)C1	163.3%
Cc1cnn(CC2CCCN2C(=O)c2cc3ccccc3c(=O)[nH]2)c1 (configuration not stated)	122.8%
COc1ccc2c(ccn2CCC(=O)O)c1	-1.885%
CNC(=O)c1ccc(CN(C)c2ccc(C(F)(F)F)cn2)cc1	22.77%
CCCSc1ccccc1NC(=O)N1CCC(N2CCSCC2)CC1	-2.644%
Cc1cnc(N2CCc3c(c(COc4cncnc4)nn3C)C2)nc1	94.36%
CS(=O)(=O)NC1CCN(C(=O)c2ccc3ccccc3c2)C1 (configuration not stated)	-0.4422%
CO[C@H]1[C@@H]2CC[C@H]1CN(c1nc(C)nc3sccc13)C2	2.93%
CCc1ccc2c(C3CN(S(C)(=O)=O)C3)ncn2c1	15.67%
O=C(O)C(F)(F)F.O=C(c1c[nH]cn1)N1CCC(F)(F)C2(CCN(c3cccc(F)c3)C2)C1 (configuration not stated)	-14.3%
CC(O)CN1CCN(Cc2coc(-c3cccc(Cl)c3)n2)CC1 (configuration not stated)	-12.56%

Compound	Percent Effect
O=C(NCCOc1ncc(Cl)cc1Cl)c1ccoc1	25.9%
Cc1ccc(F)c(OC2(C(=O)O)CCN(C(=O)c3ccco3)CC2)c1	-23.64%
COc1ccccc1CC(=O)NS(=O)(=O)c1ccc(C(N)=O)cc1	6.119%
Cc1nc(N2CCCC2)ncc1-c1cc(O)nc(N2CCCC2)n1	3.993%
Cc1ccc(C(=O)N2CCCCC2CN(C)C)cc1 (configuration not stated)	107.2%
Cc1cccc(-c2noc(CN3CC(n4cccn4)C3)n2)c1	120.1%
Cc1cccc2c(CCNS(=O)(=O)C3CCOC3)c[nH]c12 (configuration not stated)	14.98%
CCn1c(C)cc(C(=O)NCc2cccc(S(=O)(=O)NC)c2)c1C	-0.4884%
Cc1cnn(CCCNC(=O)NCCS(=O)(=O)Nc2ccccc2)c1	96.15%
Cc1nnc(CN(C)CC2CCCCC2)o1	96.6%
Cc1cc(C(=O)NCCc2nc3c(s2)CCCC3)n(C)n1	113.4%
O[C@@]1(CNCCOc2ccccc2)CCCN2CCCC[C@@H]21	-8.201%
Cc1nc(N2CCOCC2)nc(C)c1NS(=O)(=O)c1ccccc1	4.303%
Cc1cc(NC(=O)NC(C)(C)c2nc(C)c(C)s2)no1	5.891%
COCCn1ccnc1C1CCN(C(=O)c2cccc(COC)n2)CC1	-13.9%
CCc1cnc(NCCSc2cnn[nH]2)nc1	4.76%
CCCN1C(=O)C2(CCCCC2)NC1c1c[nH]nc1-c1cccnc1 (configuration not stated)	-6.37%
CCS(=O)(=O)c1ncc(CN(C)CCc2ccccn2)n1CCOC	-7.108%
CN(C)CCN(Cc1ccsc1)C(=O)C1=NNC(=O)CC1	-24.72%
Cc1ccc(NC(=O)c2nc3c(s2)CCCN3C(C)C)cn1	4.841%
Cc1cnc(CNc2ccccc2CN(C)C(=O)c2cccs2)o1	6.302%
Cn1ccnc1CN1CCN(CC2CC2)[C@@H]2CS(=O)(=O)C[C@@H]21	106.1%
N#Cc1ccccc1CN1CCc2sccc2C1	-11.84%
CC(NCc1cccc(NC(=O)C2CCCCC2)c1)c1cnn(C)c1 (configuration not stated)	104.4%
